B1: unnamed (peptide)
chain: SSAAPPPPPRRATPE

biological target: AgAbp1; experiment: SPOT peptide array binding signal intensity (averaged, normalized) (arbitrary units (background-subtracted, floor 0; scale differs between SH3 domains)); higher = stronger binding of the SH3 domain to the peptide
Method in brief: (§1)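 GST-fused SH3 domains, from four yeast species, were produced in E. coli BL21(DE3) and captured on glutathione Sepharose. Membranes of cellulose carrying synthetic 15-mer peptides, in which cysteines had been replaced by serines, were exposed to each domain at 10 μg/ml overnight at 4°C in TBS-based blocking buffer. After anti-GST antibody, an HRP anti-mouse secondary and luminol, spots were imaged and quantified using Genespotter. Binding signal is normalized and background-subtracted spot intensity, averaged over replicates, in arbitrary units that differ between domains.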

Row | Binder | SPOT peptide array binding signal intensity
1 | B1 | 0.5

biological target: AgBbc1; experiment: as above
Method in brief: as §1

Row | Binder | SPOT peptide array binding signal intensity
2 | B1 | 602

biological target: AgBem1-D1; experiment: as above
Method in brief: as §1

Row | Binder | SPOT peptide array binding signal intensity
3 | B1 | ≤ 0

biological target: AgBzz1-D1; experiment: as above
Method in brief: as §1

Row | Binder | SPOT peptide array binding signal intensity
4 | B1 | 122

biological target: AgBzz1-D2; experiment: as above
Method in brief: as §1

Row | Binder | SPOT peptide array binding signal intensity
5 | B1 | 18

biological target: AgCyk3; experiment: as above
Method in brief: as §1

Row | Binder | SPOT peptide array binding signal intensity
6 | B1 | ≤ 0

biological target: AgFus1; experiment: as above
Method in brief: as §1

Row | Binder | SPOT peptide array binding signal intensity
7 | B1 | 4

biological target: AgHof1; experiment: as above
Method in brief: as §1

Row | Binder | SPOT peptide array binding signal intensity
8 | B1 | 0.5

biological target: AgHse1; experiment: as above
Method in brief: as §1

Row | Binder | SPOT peptide array binding signal intensity
9 | B1 | 11

biological target: AgLsb1; experiment: as above
Method in brief: as §1

Row | Binder | SPOT peptide array binding signal intensity
10 | B1 | 355

biological target: AgLsb4; experiment: as above
Method in brief: as §1

Row | Binder | SPOT peptide array binding signal intensity
11 | B1 | 1120

biological target: AgMyo5; experiment: as above
Method in brief: as §1

Row | Binder | SPOT peptide array binding signal intensity
12 | B1 | 8

biological target: AgNbp2; experiment: as above
Method in brief: as §1

Row | Binder | SPOT peptide array binding signal intensity
13 | B1 | 0.5

biological target: AgRvs167; experiment: as above
Method in brief: as §1

Row | Binder | SPOT peptide array binding signal intensity
14 | B1 | 446

biological target: AgSho1; experiment: as above
Method in brief: as §1

Row | Binder | SPOT peptide array binding signal intensity
15 | B1 | 3

biological target: AgSla1-D1-D2; experiment: as above
Method in brief: as §1

Row | Binder | SPOT peptide array binding signal intensity
16 | B1 | 1

biological target: AgSla1-D3; experiment: as above
Method in brief: as §1

Row | Binder | SPOT peptide array binding signal intensity
17 | B1 | 12

biological target: CaAbp1-D1; experiment: as above
Method in brief: as §1

Row | Binder | SPOT peptide array binding signal intensity
18 | B1 | 28.5

biological target: CaAbp1-D2; experiment: as above
Method in brief: as §1

Row | Binder | SPOT peptide array binding signal intensity
19 | B1 | 23

biological target: CaBbc1; experiment: as above
Method in brief: as §1

Row | Binder | SPOT peptide array binding signal intensity
20 | B1 | 268

biological target: CaBem1-D1; experiment: as above
Method in brief: as §1

Row | Binder | SPOT peptide array binding signal intensity
21 | B1 | ≤ 0

biological target: CaBzz1-D1; experiment: as above
Method in brief: as §1

Row | Binder | SPOT peptide array binding signal intensity
22 | B1 | 1350

biological target: CaBzz1-D2; experiment: as above
Method in brief: as §1

Row | Binder | SPOT peptide array binding signal intensity
23 | B1 | 293

biological target: CaCyk3; experiment: as above
Method in brief: as §1

Row | Binder | SPOT peptide array binding signal intensity
24 | B1 | ≤ 0

biological target: CaFus1; experiment: as above
Method in brief: as §1

Row | Binder | SPOT peptide array binding signal intensity
25 | B1 | 134

biological target: CaHof1; experiment: as above
Method in brief: as §1

Row | Binder | SPOT peptide array binding signal intensity
26 | B1 | 31

biological target: CaHse1; experiment: as above
Method in brief: as §1

Row | Binder | SPOT peptide array binding signal intensity
27 | B1 | 6

biological target: CaLsb1; experiment: as above
Method in brief: as §1

Row | Binder | SPOT peptide array binding signal intensity
28 | B1 | 0.5

biological target: CaLsb4; experiment: as above
Method in brief: as §1

Row | Binder | SPOT peptide array binding signal intensity
29 | B1 | 3810

biological target: CaMyo5; experiment: as above
Method in brief: as §1

Row | Binder | SPOT peptide array binding signal intensity
30 | B1 | 0.5
